Measurements: PubChem BioAssay (NCI)
This is part of a sample that, as a whole, favours compounds with a hit. Of some 83,000 tested, about 20% had one in any assay.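 Negative percent growth values reflect cell death: -40 means 40% of the cells present at the start died, and -100 means all died.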 Activity calls are given as the source filed them. Rule for the calls: active = growth percent below 10; inactive = the rest.

What follows are compounds tested on SK-OV-3 ovarian (assay: NCI-60 one-dose screen, 48 h (100 = growth as untreated, 0 = no growth, -100 = all killed)). Details: 10 µM unless noted.

Compound | growth
CC(C)CCC[C@@H](C)[C@H]1CC[C@H]2[C@@H]3CC=C4C[C@@H](C(C(=O)O)C(=O)O)CC[C@]4(C)[C@H]3CC[C@]12C | -5.5% (active)
CCN1CCN(c2cc(C(=O)Nc3nc(-c4cc(OC)c(OC)c(OC)c4)cs3)cc(C(F)(F)F)c2)CC1 | 90.5% (inactive)
N#Cc1nn(-c2cc(=O)[nH]c3ccc(Cl)cc23)c(N)c1C#N | 74.6% (inactive)
CN(C)CCCn1c2c(c3ncccc3c1=O)C(=O)c1ccccc1-2 | 69.6% (inactive)
COc1cc(-c2nc3cc(Cl)c(Cl)cc3[nH]2)ccc1OCC(=O)N=Nc1c(O)[nH]c2ccc([N+](=O)[O-])cc12 | 77% (inactive)
C=CC(=O)NCc1ccc(Nc2nccc(-c3ccc(N4CCCC4)c(C#N)c3)n2)cc1 | 29.6% (inactive)
CSc1nnc(-c2cnn3c2NC(c2ccccc2)C3)n1-c1ccc(C(F)(F)F)cc1 (stereo not drawn) | 69.4% (inactive)
N=C(N)c1ccc(-c2ccc(-c3ccc(Cl)cc3)s2)nc1 | 86.7% (inactive)
O=C(OCc1ccc2c(Cl)cc(Cl)c(O)c2n1)n1cncn1 | 39% (inactive)
Cn1ccc2c3c(ccc21)CC3=O | 113% (inactive)
O=C1c2ccc3c4ccc5c6c(ccc(c7ccc(c2c37)C(=O)N1CCC[P+](c1ccccc1)(c1ccccc1)c1ccccc1)c64)C(=O)N(CCC[P+](c1ccccc1)(c1ccccc1)c1ccccc1)C5=O | 91.7% (inactive)
CCn1c(=S)[nH]c2c(=O)n(C)c(=O)n(C)c21 | 107% (inactive)
N#CC1=C(N)Oc2c(sc3c(F)cccc23)C1c1ccc(F)cc1 (stereo not drawn) | 31.8% (inactive)
C=C(C)[C@@H]1CC[C@]2(C(=O)N3CCN(C)CC3)CC[C@]3(C)[C@H](CC[C@@H]4[C@@]5(C)CC(=C/c6ccncc6)/C(=N/O)C(C)(C)[C@@H]5CC[C@]43C)[C@@H]12 | 98.7% (inactive)
Fc1ccc2[nH]cc(-c3nonc3-c3c[nH]c4ccc(Br)cc34)c2c1 | 44.3% (inactive)
O=C1c2c(c3c4ccc(Br)cc4oc3c3[nH]c4ccccc4c23)C(=O)N1O | 79.1% (inactive)
NC(=O)CCC(C(=O)O)N1C(=O)c2ccc(O)cc2C1=O (stereo not drawn) | -100% (active)

Compound | growth
COc1ccc2nc(NC(=O)CSc3nnc4n3S(=O)(=O)c3ccccc3N4C)sc2c1 | 136% (inactive)
C=C(C)[C@@H]1CC[C@]2(C(=O)NCC#CCN3CCN(C)CC3)CC[C@]3(C)[C@H](CC[C@@H]4[C@@](C)(CCC#N)[C@H](C(=C)C)CC[C@]43C)[C@@H]12 | 72.6% (inactive)
Cc1nnc(-n2c(O)cc(=O)n(-c3ccccc3)c2=S)nc1/C=C/c1ccc(N(C)C)cc1 | 45.6% (inactive)
C/C(=N\NC(=O)c1ccccc1O)c1cccc(/C(C)=N/NC(=O)c2ccccc2O)n1 | 45.6% (inactive)
O=C1c2cc(Cl)ccc2S(=O)(=O)c2c(NCCCNCCO)nc3ccccc3c21 | 75.7% (inactive)
Cc1cc2c(O)c(-c3cc(Cl)ccc3Cl)c3sc(=O)oc3c2cc1C | 76.3% (inactive)
O=C(Nc1ccc(NC(=O)c2cc(=O)[nH]c3ccccc23)cc1)Nc1cccc(C(F)(F)F)c1 | 69.1% (inactive)
c1ccc(C2=NN[C@H](c3cn(-c4ccccc4)nc3-c3ccccc3)C2)cc1 | -1.38% (active)
O=C(CCCCC1CCSS1)Nc1ncnc2n[nH]c(-c3ccc(Oc4ccccc4)cc3)c12 (stereo not drawn) | 123% (inactive)
COc1cc(OC)cc(C2=C3CC[C@@H]4[C@H](CC[C@]5(C)C(=O)CC[C@@H]45)C3=CC3C(O)c4cccnc4N4C(=O)COC234)c1 (stereo partly drawn) | 116% (inactive)
Cc1cnc(C(=O)NNc2nc3sc4c(c3c(=O)n2C)C(C)CCC4)cn1 (stereo not drawn) | 11.9% (inactive)
C=C(CNCCc1ccc(O)cc1)[C@@H]1CC[C@]2(CO)CC[C@]3(C)[C@H](CC[C@@H]4[C@@]5(C)CCC(NCCO)C(C)(C)[C@@H]5CC[C@]43C)[C@@H]12 (stereo partly drawn) | 86.4% (inactive)
COc1ccc(/C=N/C2=C(C#N)C(c3cccc(Cl)c3)c3c(ccc4ccccc34)O2)cc1 (stereo not drawn) | 52.4% (inactive)
CCc1ccc(Oc2cn[nH]c2-c2ccc(OCCc3ccc(F)cc3)cc2O)cc1 | 102% (inactive)
O=C(/C=C/c1cn(-c2ccccc2)nc1-c1ccc([N+](=O)[O-])cc1)c1ccc(Cl)cc1 | 66.5% (inactive)
CO[C@H]1/C=C(/C)CCC[C@H](C)[C@H](O)[C@@H](C)C(=O)C(C)(C)[C@@H](O)CC(=O)O[C@@H]1/C(C)=C/c1csc(C)n1 | 5.27% (active)
